# From PubChem BioAssay (NCATS)
# Where “and” joins values, the source holds several entries; their conditions need not be identical. Identical values can stand only once. A number with no mark means an inactive call. Records with an inconclusive call do not appear. A call without a number means that no potency is given here. Calls of active or inactive are those of the source. Unless noted, calls come from the whole dose curve; as a rule, active = well fitted curve in the direction sought with a large enough effect in the repeat runs; inconclusive = weak or mixed curves; inactive = no such curve, though single readings can be large; an effect the other way counts as inactive or inconclusive.
# Target: Peroxisome proliferator-activated receptor alpha (Homo sapiens) (UniProt Q07869)
# Experiment: qHTS assay for small molecule agonists of the peroxisome proliferator-activated receptor alpha (PPARalpha) signaling pathway (AID 651778; active = well fitted curve in the direction sought with a large enough effect; an effect the other way counts as inactive or inconclusive)
# Details: PathHunter PPARalpha complementation, chemiluminescence, 6 h; active compounds read high
# Method in brief: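 Chemiluminescence from complemented enzyme reported PPARalpha activation in cells after 6 hr of compound treatment at 37 C. The detection reagent was incubated for 60 min at room temperature, and compounds were scored as agonists.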
# Peroxisome proliferator-activated receptor alpha (Homo sapiens), sequence (Q07869 whole entry, looked up): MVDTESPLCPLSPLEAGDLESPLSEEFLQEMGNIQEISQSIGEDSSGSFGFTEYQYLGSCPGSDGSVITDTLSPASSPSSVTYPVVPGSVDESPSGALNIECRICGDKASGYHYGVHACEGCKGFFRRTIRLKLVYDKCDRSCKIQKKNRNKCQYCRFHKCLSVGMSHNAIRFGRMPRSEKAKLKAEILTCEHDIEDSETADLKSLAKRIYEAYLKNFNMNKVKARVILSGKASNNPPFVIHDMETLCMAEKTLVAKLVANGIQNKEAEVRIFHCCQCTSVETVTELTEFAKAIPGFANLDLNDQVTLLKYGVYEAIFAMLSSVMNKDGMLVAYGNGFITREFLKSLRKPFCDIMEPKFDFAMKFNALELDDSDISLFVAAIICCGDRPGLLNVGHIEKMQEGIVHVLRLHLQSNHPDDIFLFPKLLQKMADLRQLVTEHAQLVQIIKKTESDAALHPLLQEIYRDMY
row,Structure (SMILES),max response [%]
1,OCC(Cl)CCl (stereo not drawn),0.308
2,CC[N+](=O)[O-],1.55
3,CC(C)(Cl)[N+](=O)[O-],-3.23
4,C[N+](=O)[O-],-2.13
5,CC(C)OC(=O)Cc1ccccc1,0.38
6,ClCC(Br)CBr (stereo not drawn),-1.61

# Target: Nuclear receptor ROR-gamma (Homo sapiens) (UniProt P51449)
# Experiment: qHTS assay for small molecule antagonists of the retinoid-related orphan receptor gamma (ROR-gamma) signaling pathway (AID 651802; active = well fitted curve in the direction sought with a large enough effect; an effect the other way counts as inactive or inconclusive;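 note: CHO cells with doxycycline-induced ROR-gamma expression; luciferase reporter luminescence driven by ROR response element; nearly all actives have a fitted effect of over 60% in size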)
# Details: ROR-gamma antagonist cell reporter assay; series mostly up to 92.2 µM
# Method in brief: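 Luciferase read-out: ONE-Glo luminescence after 30 min at room temperature, following 16hr doxycycline induction at 37C, 5% CO2 of CHO cells with TET-inducible ROR and RORE-LUC reporter; decreased luminescence = reduced reporter activity.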
# Nuclear receptor ROR-gamma (Homo sapiens), sequence (P51449 whole entry, looked up): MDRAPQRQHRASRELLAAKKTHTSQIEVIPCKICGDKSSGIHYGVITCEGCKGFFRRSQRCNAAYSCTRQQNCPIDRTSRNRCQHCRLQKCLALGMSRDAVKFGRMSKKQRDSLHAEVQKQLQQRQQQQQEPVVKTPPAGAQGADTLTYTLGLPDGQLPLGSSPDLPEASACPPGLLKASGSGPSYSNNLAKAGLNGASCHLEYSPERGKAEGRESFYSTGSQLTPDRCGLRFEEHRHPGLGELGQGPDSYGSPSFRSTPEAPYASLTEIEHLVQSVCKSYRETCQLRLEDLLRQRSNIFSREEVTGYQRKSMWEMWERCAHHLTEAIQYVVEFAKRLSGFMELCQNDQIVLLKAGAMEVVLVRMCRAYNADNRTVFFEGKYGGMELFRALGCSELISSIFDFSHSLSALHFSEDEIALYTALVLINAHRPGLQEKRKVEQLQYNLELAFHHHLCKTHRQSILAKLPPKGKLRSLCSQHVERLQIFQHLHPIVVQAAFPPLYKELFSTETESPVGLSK
row,Structure (SMILES),Potency
1,CC(C#N)CCC#N (stereo not drawn),inactive
2,Nc1cc(Cl)ccc1Cl,inactive
3,Nc1cccc(Cl)c1,inactive
4,ClCc1ccccc1,inactive
5,CCC/C=N/O,inactive
6,COc1c(C(C)(C)C)cc([N+](=O)[O-])c(C)c1[N+](=O)[O-],inactive
7,C=CCOCC1CO1 (stereo not drawn),inactive
8,Clc1ccccc1,inactive
9,ClC(Cl)(Cl)C(Cl)(Cl)Cl,inactive
10,CCOC(=O)C1OC1(C)c1ccccc1 (stereo not drawn),inactive
11,C/C=C/CC#N,inactive
12,C=CCCl,inactive
13,Oc1c(Cl)cccc1Cl,inactive
14,Brc1cccc(-c2ccccc2)c1,inactive
15,OCCCCO,inactive
16,Nn1cnnc1,inactive

row,Structure (SMILES),Potency
1,BrCCc1ccccc1,inactive
2,Cc1ccccc1[N+](=O)[O-],inactive
3,CCCCOC(=O)c1ccccc1N,inactive
4,C1CC2OC2CC1C1CO1 (stereo not drawn),inactive
5,CN(C)C(=O)Cl,inactive
6,CC(=O)NNc1ccccc1,inactive
7,Cc1ccc(N=C=O)cc1N=C=O,inactive
8,O=C(Cl)OCc1ccccc1,inactive
9,C=CC(=O)OC,inactive
10,CCN(CC)N=O,inactive
11,OCC(Cl)CCl (stereo not drawn),inactive
12,CC[N+](=O)[O-],inactive
13,CC(C)(Cl)[N+](=O)[O-],inactive
14,C[N+](=O)[O-],inactive
15,CC(C)OC(=O)Cc1ccccc1,inactive
16,ClCC(Br)CBr (stereo not drawn),inactive

# Test system: not listed separately
# Experiment: qHTS assay for small molecule agonists of the antioxidant response element (ARE) signaling pathway measured by Nrf2-dependant transcriptional activity (AID 720636);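 note: HepG2 cells with an ARE-driven luciferase reporter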
# Details: ARE-luc HepG2, Nrf2 luciferase reporter, 16 h; series mostly up to 92.4 µM
# Method in brief: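 In HepG2 cells engineered with an Nrf2-responsive luciferase gene, ARE induction was quantified as luminescence after 16 hr compound treatment at 37 C.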
row,Structure (SMILES),Potency
1,CC(C#N)CCC#N (stereo not drawn),inactive
2,Nc1cc(Cl)ccc1Cl,inactive
3,Nc1cccc(Cl)c1,inactive
4,ClCc1ccccc1,inactive
5,CCC/C=N/O,inactive
6,COc1c(C(C)(C)C)cc([N+](=O)[O-])c(C)c1[N+](=O)[O-],inactive
7,O=S(=O)(Cl)c1ccccc1,inactive
8,c1ccoc1,inactive
9,ClC(Cl)(Cl)C(Cl)(Cl)Cl,inactive
10,CCOC(=O)C1OC1(C)c1ccccc1 (stereo not drawn),inactive
11,C/C=C/CC#N,inactive
12,ClC(Cl)C(Cl)Cl,inactive
13,C=CCCl,inactive
14,Oc1c(Cl)cccc1Cl,inactive
15,Brc1cccc(-c2ccccc2)c1,inactive
16,C=CCO,inactive
17,OCCCCO,inactive

row,Structure (SMILES),Potency
1,Nn1cnnc1,inactive
2,BrCCc1ccccc1,inactive
3,Cc1ccccc1[N+](=O)[O-],inactive
4,CCCCOC(=O)c1ccccc1N,inactive
5,Clc1cc(Cl)c(Cl)c(Cl)c1,inactive
6,Cc1ccc(N)c(C)c1,inactive
7,C1CC2OC2CC1C1CO1 (stereo not drawn),inactive
8,CN(C)C(=O)Cl,inactive
9,CC(=O)NNc1ccccc1,inactive
10,Cc1ccc(N=C=O)cc1N=C=O,inactive
11,O=C(Cl)OCc1ccccc1,inactive
12,CCN(CC)N=O,inactive
13,OCC(Cl)CCl (stereo not drawn),inactive
14,CC(C)CON=O,inactive
15,CC[N+](=O)[O-],inactive
16,CC(C)(Cl)[N+](=O)[O-],inactive
17,C[N+](=O)[O-],inactive

# Test system: not listed separately
# Experiment: qHTS assay for small molecule antagonists of the retinoid-related orphan receptor gamma (ROR-gamma) signaling pathway - cell viability counter screen (AID 720652);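 note: CHO reporter cells with doxycycline-induced ROR-gamma expression; compound exposure lasted 16 hr before ATP read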
# Details: RORgamma reporter cell line viability counter screen; series mostly up to 92.2 µM
# Method in brief: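 CHO RORE-LUC/TET-ROR line, 1,000 cells/well, 37 C 5% CO2 5 hr; cpd or DMSO + doxycycline induction, 16 hr. CellTiter-Glo, 30 min RT, luminescence = ATP content.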
row,Structure (SMILES),Potency
1,Nc1cc(Cl)ccc1Cl,inactive
2,Nc1cccc(Cl)c1,inactive
3,ClCc1ccccc1,inactive
4,CCC/C=N/O,inactive
5,O=S(=O)(Cl)c1ccccc1,inactive
6,C=CCOCC1CO1 (stereo not drawn),inactive
7,c1ccoc1,inactive
8,ClC(Cl)(Cl)C(Cl)(Cl)Cl,inactive
9,CCOC(=O)C1OC1(C)c1ccccc1 (stereo not drawn),inactive
10,C/C=C/CC#N,inactive
11,ClC(Cl)C(Cl)Cl,inactive
12,Oc1c(Cl)cccc1Cl,inactive
13,Brc1cccc(-c2ccccc2)c1,inactive
14,C=CCO,inactive
15,OCCCCO,inactive
16,BrCCc1ccccc1,inactive

row,Structure (SMILES),Potency
1,CCCCOC(=O)c1ccccc1N,inactive
2,Clc1cc(Cl)c(Cl)c(Cl)c1,inactive
3,Cc1ccc(N)c(C)c1,inactive
4,C1CC2OC2CC1C1CO1 (stereo not drawn),inactive
5,CN(C)C(=O)Cl,inactive
6,CC(=O)NNc1ccccc1,inactive
7,Cc1ccc(N=C=O)cc1N=C=O,inactive
8,O=C(Cl)OCc1ccccc1,inactive
9,C=CC(=O)OC,inactive
10,CCN(CC)N=O,inactive
11,OCC(Cl)CCl (stereo not drawn),inactive
12,CC[N+](=O)[O-],inactive
13,CC(C)(Cl)[N+](=O)[O-],inactive
14,C[N+](=O)[O-],inactive
15,CC(C)OC(=O)Cc1ccccc1,inactive
16,ClCC(Br)CBr (stereo not drawn),inactive

# Test system: not listed separately
# Experiment: qHTS assay for small molecule agonists of the antioxidant response element (ARE) signaling pathway measured by Nrf2-dependant transcriptional activity - cell viability counter screen (AID 720653)
# Details: ARE-bla HepG2 viability, CellTiter-Glo ATP luminescence, 16 h; active compounds read low
# Method in brief: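 Cytotoxicity counter screen: intracellular ATP quantified by CellTiter-Glo luminescence in the same ARE-bla HepG2 plates, after 16 h compound exposure and a 2 h beta-lactamase substrate step.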
row,Structure (SMILES),max response
1,CC(C#N)CCC#N (stereo not drawn),0.528%
2,Nc1cc(Cl)ccc1Cl,5.24%
3,Nc1cccc(Cl)c1,2.22%
4,ClCc1ccccc1,16.1%
5,CCC/C=N/O,-12.8%
6,COc1c(C(C)(C)C)cc([N+](=O)[O-])c(C)c1[N+](=O)[O-],4.77%
7,O=S(=O)(Cl)c1ccccc1,9.62% and -3.03%
8,C=CCOCC1CO1 (stereo not drawn),2.37%
9,c1ccoc1,9.49%
10,Clc1ccccc1,-18.9%
11,ClC(Cl)(Cl)C(Cl)(Cl)Cl,-0.289%
12,CCOC(=O)C1OC1(C)c1ccccc1 (stereo not drawn),-18.9%
13,C/C=C/CC#N,-11.2%
14,ClC(Cl)C(Cl)Cl,-4.41%
15,C=CCCl,-2.66%
16,Oc1c(Cl)cccc1Cl,9.38%
17,Brc1cccc(-c2ccccc2)c1,-6.68%
18,C=CCO,1.93%
19,OCCCCO,-2.13%
20,Nn1cnnc1,-3.98%

row,Structure (SMILES),max response
1,BrCCc1ccccc1,-7.12%
2,Cc1ccccc1[N+](=O)[O-],11.5%
3,CCCCOC(=O)c1ccccc1N,4.85%
4,Clc1cc(Cl)c(Cl)c(Cl)c1,-5.74%
5,Cc1ccc(N)c(C)c1,-6.08%
6,C1CC2OC2CC1C1CO1 (stereo not drawn),-8.97% and -5.29%
7,CN(C)C(=O)Cl,-21%
8,CC(=O)NNc1ccccc1,1.56%
9,Cc1ccc(N=C=O)cc1N=C=O,-4.8% and -0.784%
10,O=C(Cl)OCc1ccccc1,6.86%
11,C=CC(=O)OC,8.65%
12,CCN(CC)N=O,2.46%
13,OCC(Cl)CCl (stereo not drawn),-10.2%
14,CC(C)CON=O,3.18%
15,CC[N+](=O)[O-],9.27%
16,CC(C)(Cl)[N+](=O)[O-],-1.78%
17,C[N+](=O)[O-],-1.82%
18,CC(C)OC(=O)Cc1ccccc1,-4.02%
19,ClCC(Br)CBr (stereo not drawn),3.72%
